# Sampled rows, rich in hits. Any-hit rate of the full collection: about 1.6%.
# KCNQ2 block: rat KCNQ2 potassium channel inhibitors, primary screen, cell-based, CHO-K1, FluxOR thallium flux, B-score; Potassium voltage-gated channel subfamily KQT member 2 (Rattus norvegicus), O88943; 20 min; active compounds read low; B-score at 10 µM; 1.1% of 310,000 active;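 active means fluorescence ratio B-score at most minus 3 library SDs, with starting brightness B-score within 2 library SDs, cut at about -5.5 in these data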
# KCNQ2 enhance: potentiators of rat KCNQ2 potassium channel. CHO-K1 KCNQ2, FluxOR thallium flux fluorescence; active compounds read high. B-score at 10 µM. 0.54% of 310,000 active. AID 2239, 2010;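 active means fluorescence ratio B-score at least 3 SD of library B-scores, with initial fluorescence B-score within 3 of them, cut at about 5.3 in these data; same plate scores as AID 2156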;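 further: B-score of peak minus minimum over baseline fluorescence ratio after K+ and Tl+ stimulus; positive B-score means potentiation of KCNQ2 with more thallium influx and brighter signal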
# KCNQ2 inh conf: rat KCNQ2 potassium channel inhibitors, confirmation, cell-based, thallium flux | shares compounds with KCNQ2 block | activity change, negative = inhibition, % at 10 µM | 57% of 1,000 active | KCNQ2-expressing cells, inhibition; active compounds read low;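 further: 0% = vehicle wells and values are ratio percent relative to vehicle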
# KCNQ1 spec: human KCNQ1 channel inhibition, counter-screen for KCNQ2 inhibitor project, cell-based, FluxOR thallium flux. shares compounds with KCNQ2 block. KCNQ1-expressing cells, FluxOR thallium flux fluorescence; active compounds read low. activity change, negative = inhibition, % at 10 µM. 15% of 1,000 active;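 active means activity change at least 3 SD of negative controls below their mean in both duplicate wells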;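 further: CHO cells stably transfected with KCNQ1 and depolarized by potassium stimulus; peak minus minimum fluorescence over baseline after thallium addition; 0% = vehicle negative control and -100% = blank without thallium stimulus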
# Target sequence (P51787 whole entry, looked up): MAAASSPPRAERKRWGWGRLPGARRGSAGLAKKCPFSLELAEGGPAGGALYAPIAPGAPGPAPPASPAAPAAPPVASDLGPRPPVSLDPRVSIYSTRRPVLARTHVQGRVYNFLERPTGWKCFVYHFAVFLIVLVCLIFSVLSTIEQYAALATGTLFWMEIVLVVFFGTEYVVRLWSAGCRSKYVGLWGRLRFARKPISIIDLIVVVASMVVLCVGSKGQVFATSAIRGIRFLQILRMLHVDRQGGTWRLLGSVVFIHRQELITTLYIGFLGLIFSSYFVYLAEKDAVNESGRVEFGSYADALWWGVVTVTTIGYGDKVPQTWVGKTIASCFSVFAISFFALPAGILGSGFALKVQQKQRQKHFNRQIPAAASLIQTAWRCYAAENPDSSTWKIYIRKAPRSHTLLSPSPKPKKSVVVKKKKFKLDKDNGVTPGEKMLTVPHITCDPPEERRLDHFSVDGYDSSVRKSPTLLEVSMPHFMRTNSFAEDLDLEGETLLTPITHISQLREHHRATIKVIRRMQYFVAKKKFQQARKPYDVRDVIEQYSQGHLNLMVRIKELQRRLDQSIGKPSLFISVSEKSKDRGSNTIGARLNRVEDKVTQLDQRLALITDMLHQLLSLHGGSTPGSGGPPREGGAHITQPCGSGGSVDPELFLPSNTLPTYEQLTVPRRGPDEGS
# CHO Tl ctr: thallium flux change in parental CHO cells, counter-screen for KCNQ2 inhibitor project. shares compounds with KCNQ2 block. active compounds read low. activity change, % at 10 µM. 14% of 1,000 active. AID 493029, 2011;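 further: 0% = vehicle negative controls with stimulus buffer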
# KCNQ2 patch conf: rat KCNQ2 channel inhibitors, confirmation, cell-based, automated patch clamp, single concentration; shares compounds with KCNQ2 block; KCNQ2-expressing cells, automated patch clamp current; calls only at 10 µM; 49% of 550 active; AID 588531, 2011
# The depositor's hits bear a star; i = inactive; nt = no result given; + = active, no number. Unless noted, how the calls were made is not given here.
SMILES,KCNQ2 block,KCNQ2 enhance,KCNQ2 inh conf,KCNQ1 spec,CHO Tl ctr,others
CCN(CC)S(=O)(=O)c1ccc(N2CCOCC2)c(NC(=O)COc2ccccc2)c1,-6.8*,-6.8,-31%*,i,i,KCNQ2 patch conf=+
CCn1c(=O)c(C(=O)NCc2ccccc2Cl)c(O)c2ccccc21,-8.4*,-8.4,-36%*,-37%*,-23%*,KCNQ2 patch conf=i
Cn1cccc1/C=C1\CC(C(C)(C)C)C/C(=C\c2cccn2C)C1=O (configuration not stated),-11*,-11,-72%*,-74%*,-68%*,KCNQ2 patch conf=i
COc1ccc(Cc2nc3ccc(S(N)(=O)=O)cc3[nH]2)cc1OC,i,0.19,nt,nt,nt,
Cc1cc(CN(C)C)c(O)c(C2(C)CCCCC2)c1,-9.1*,-9.1,i,i,i,
c1ccc(CN(Cc2cccs2)C(c2cccs2)c2nnnn2C2CCCC2)cc1 (configuration not stated),-8.2*,-8.2,i,i,i,
CC1CCN(c2ccccc2NC(=O)c2ccc(F)cc2)CC1,-9.3*,-9.3,-17%*,i,i,KCNQ2 patch conf=i
Cc1ccc(NC(=S)N(C)C(c2ccccc2)c2ccccc2)cc1C,-8.4*,-8.4,-25%*,i,i,KCNQ2 patch conf=i
COc1ccc(C(=O)OC2CCN(c3ncc(C(F)(F)F)cc3Cl)CC2)cc1,-8.7*,-8.7,i,i,i,
COC(=O)C1=C(C)N(Cc2ccccc2)C(=NCc2cc(OC)c(OC)c(OC)c2)N[C@H]1c1cccc(F)c1,i,nt,nt,nt,nt,
COc1ccc(C(=O)N2CCSCC2)cc1OC1CCN(C(C)=O)CC1,i,0.23,nt,nt,nt,
O=C1CC(N2CCN(C/C=C/c3ccccc3)CC2)C(=O)N1Cc1cccs1 (configuration not stated),i,nt,nt,nt,nt,
Cc1ccccc1Oc1cccc(C(=O)/C(C#N)=C/N(C)C)c1,i,0.88,nt,nt,nt,
O=C(NCCO)C1COc2ccccc2O1 (configuration not stated),i,0.89,nt,nt,nt,
O=C(O)CSCC(=O)NCc1ccc(Cl)cc1,i,0.62,nt,nt,nt,
O=S(=O)(c1ccc(NCc2ccc(F)cc2)nc1)N1CCCC1,i,0.29,nt,nt,nt,
CCc1c(C)c(C#N)c2nc3ccccc3n2c1N1CCN(c2cc(C)ccn2)CC1,i,nt,nt,nt,nt,
CCOC(=O)c1c(C)nc2c(c1-c1ccccc1)C(=O)c1ccccc1-2,-12*,-12,-30%*,i,i,KCNQ2 patch conf=+
Cc1ncc(S(=O)(=O)c2ccc(Cl)cc2)c(N)n1,i,1.1,nt,nt,nt,
CSCCC(NC(=O)c1ccc(Cl)cc1)C(=O)O (configuration not stated),i,0.16,nt,nt,nt,
CC(=O)c1cnc2nc(SCc3ccccc3)nn2c1C,i,nt,nt,nt,nt,
CC(=O)Nc1ccc(Nc2ncnc3c2cnn3-c2ccccc2)cc1,i,nt,nt,nt,nt,
CC(C)c1ccc2c(c1)C(N1CCNCC1)Cc1ccc(F)cc1S2 (configuration not stated),-9.7*,-9.7,-38%*,-36%*,-31%*,KCNQ2 patch conf=i
CCOc1cc(CNCCO)cc(Br)c1OCc1ccc(Cl)cc1,-8.1*,-8.1,i,i,i,
CCn1c(=O)n(CCOC)c(=O)c2c3c(sc21)CCCC3,i,0.3,nt,nt,nt,
SMILES,KCNQ2 block,KCNQ2 enhance,KCNQ2 inh conf,KCNQ1 spec,CHO Tl ctr,others
COc1ccc(-n2c(=O)c3c4c(sc3n(CC(=O)Nc3cc(C)[nH]n3)c2=O)CCCC4)c(OC)c1,-6.7*,-6.7,i,i,i,
CO/N=C/c1ccc(Sc2ccccc2)c([N+](=O)[O-])c1,i,nt,nt,nt,nt,
CCc1nc2ccccc2c(C(=O)O)c1C,i,nt,nt,nt,nt,
Cc1cc(C)n(-c2nc3ccccc3nc2N2CCN(C(=O)c3ccc(Cl)cc3)CC2)n1,-8.4*,-8.4,-32%*,-30%*,-24%*,KCNQ2 patch conf=+
CCOc1ccc(C(C)=O)cc1CSC(=N)N,i,0.92,nt,nt,nt,
COc1ccccc1OCc1nc(-c2ccc([N+](=O)[O-])cc2)no1,i,0.44,nt,nt,nt,
O=C(NCc1cccnc1)C1CC2c3ccccc3C1c1ccccc12 (configuration not stated),i,nt,nt,nt,nt,
COc1cc(C)c(C)cc1S(=O)(=O)n1c(C)nc2ccccc21,i,nt,nt,nt,nt,
COc1ccc(N=C/C=C2/C=C(c3ccccc3)OC(C)(C)O2)cc1,i,0.87,nt,nt,nt,
CCOC(=O)c1c(C)oc2cc(Br)c(OC(=O)N3CCOCC3)cc12,i,nt,nt,nt,nt,
CCC(=O)N(CCC(c1ccc(C)cc1)c1ccco1)Cc1ccco1 (configuration not stated),-10*,-10,i,i,i,
Cc1ccc2c(c1)C1CN(C)CCC1N2C(=O)COc1ccc(N(C)C(=O)C(C)(C)C)cc1 (configuration not stated),i,nt,nt,nt,nt,
C[C@@H](CN1C2=NC[C@H](Cc3ccccc3)N2C[C@H]1Cc1ccc(O)cc1)NC(=O)CCC1CCCCC1,i,nt,nt,nt,nt,
Cc1cc(C)c(NC(=O)/C(=C/c2ccccc2)c2ccccc2)c(C)c1,-7.5*,-7.5,i,i,i,
COc1ccc(/C=C/C(=O)N(Cc2ccccc2)c2ccccn2)cc1OC,-7.7*,-7.7,-18%*,i,i,KCNQ2 patch conf=+
CNC(=O)c1cc(C(=O)c2ccc(Cl)cc2)c[nH]1,i,nt,nt,nt,nt,
COc1ccccc1OCC(O)Cn1nc(C)cc1C (configuration not stated),i,nt,nt,nt,nt,
Cc1ccc(S(=O)(=O)N(C)Cc2ccc(C(=O)N/N=C3\CC(=O)CC(C)(C)C3)cc2)cc1,i,nt,nt,nt,nt,
O=C(Nc1c(C(=O)N2CCOCC2)oc2ccccc12)c1cccc([N+](=O)[O-])c1,i,0.61,nt,nt,nt,
Cc1cc2c(ncn2C)c(NS(=O)(=O)c2ccc(F)cc2)c1C,i,0.03,nt,nt,nt,
CC(C)C(CCNC1CCN(C)CC1)c1ccc(Cl)cc1 (configuration not stated),i,nt,nt,nt,nt,
Cc1cccc(NC(=O)c2ccc(COc3cccc4ccccc34)o2)n1,-8.8*,-8.8,-38%*,-34%*,-28%*,KCNQ2 patch conf=i
c1ccc(Cn2nnnc2C(c2ccccc2)N2CCN(c3nc4ccccc4s3)CC2)cc1 (configuration not stated),-7.9*,-7.9,-37%*,i,i,KCNQ2 patch conf=i
O=C1c2ccccc2C(O)(c2ccccc2)N1CCc1ccccc1 (configuration not stated),-8.4*,-8.4,-24%*,i,i,KCNQ2 patch conf=+
COc1ccccc1C(=O)Nc1nnc(CCc2ccccc2)s1,i,nt,nt,nt,nt,
CCN(CC)c1ccc(Nc2nc(N3CCOCC3)c3ccccc3n2)cc1,i,nt,nt,nt,nt,

# Source: PubChem BioAssay
